Measured values: PubChem BioAssay AID504321 (NMMLSC, 2011)
Unmarked numbers belong to inactive results. Calls of active or inactive are those of the source.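 Rule for the calls: active = GFP response vs DMSO above 150% with enough events counted; inconclusive = fewer than 70 events counted for a yeast strain; inactive = the rest.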

Assay: MEP2-GFP expression modulation in yeast, confirmation, flow cytometry, third cherry pick, S. cerevisiae (AID 504321);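 note: median per-cell GFP fluorescence by flow cytometry across all yeast cells; ratio of sample to DMSO median GFP so 100% equals the DMSO level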
Settings: S. cerevisiae MEP2-GFP strain, 3 h, at 10 µM, active compounds read high

| Compound | GFP response vs DMSO |
| --- | --- |
| COc1ccccc1Nc1nc(NCCO)nc(N)c1[N+](=O)[O-] | 105% |
| Oc1c(Br)cc(Br)c2cccnc12 | 189% (active) |
| C=CCNc1nc(N)c([N+](=O)[O-])c(Nc2cccc(Cl)c2)n1 | 108% |
| O=C(/C=C/Nc1cccc(O)c1)c1ccccc1 | 112% |
| COC(=O)COc1c(Cl)cc(Cl)c2ccc(C)nc12 | 118% |
| O=C(O)c1ccc2cccnc2c1O | 101% |
| COCC(C)NC(=O)CCS(=O)(=O)c1nc(-c2ccc(OC)cc2)cc(C(F)(F)F)n1 (centres undefined) | 112% |
| C=CCNc1nc(N)c([N+](=O)[O-])c(Nc2ccccc2OC)n1 | 103% |
| Oc1ccc(F)c2cccnc12 | 116% |
| O=C(N/N=C/c1ccccc1O)c1cccc2ccccc12 | 110% |
| COc1ccccc1Nc1nc(NCCC(C)C)nc(N)c1[N+](=O)[O-] | 105% |
| CSc1ccccc1OCc1cc(C(=O)N2CCN(C)C(c3ccccc3)C2)no1 (centres undefined) | 103% |
| OCc1ccnc2c(O)cccc12 | 108% |
| O=C(Nc1ccc(-c2nc3ccccc3o2)cc1)c1cccnc1 | 103% |
| COC(=O)c1cc(=O)c2cccc(OC)c2[nH]1 | 110% |
| CNc1nc(C)c([N+](=O)[O-])c(Nc2ccc(OC)cc2)n1 | 105% |
| Nn1cnc2c(c1=O)C1(CCCCC1)Cc1ccccc1-2 | 116% |
| OCc1ccc(O)c2ncccc12 | 99% |
| NC(=O)c1ccnc2c(O)cccc12 | 108% |
| Nc1cc(C(=O)O)c(N)c2c1C(=O)c1ccccc1C2=O | 110% |

| Compound | GFP response vs DMSO |
| --- | --- |
| O=C(Nc1cccc2ccccc12)ON=C1CCCCC1 | 121% |
| Cc1ccc(Nc2cc(=O)[nH]c(=O)[nH]2)cc1Cl | 101% |
| COc1ccccc1-c1cc(C(F)(F)F)nc(S(C)(=O)=O)n1 | 142% |
| CN1CCN(C(=O)c2cc(COc3ccc(F)cc3Cl)on2)CC1c1ccccc1 (centres undefined) | 101% |
| CC1=CN2C(=N)/C(=C/c3ccc([N+](=O)[O-])o3)C(=O)N=C2S1 | 5270% (active) |
| COC1=C/C(=C/c2c(N)n3cc(C)sc3nc2=O)C=CC1=O | 131% |
| CC(=O)C(Cl)C(=O)Nc1ccccc1 (centres undefined) | 118% |
| COc1cccc2c(Cl)c(CCCl)c(C)nc12 | 101% |
| Cc1cccc(N/C=C/C(=O)c2ccc(Cl)cc2)c1 | 112% |
| COc1ccccc1Nc1nc(NCC(C)C)nc(N)c1[N+](=O)[O-] | 114% |
| CCN(CC)c1ncnc2ccc(Br)cc12 | 114% |
| CSc1nc(Nc2ccc(Cl)cc2)c(C#N)c(=O)[nH]1 | 108% |
| Cc1cc(C)c(NC(=O)CC(=O)c2ccccc2)c(Cl)c1 | 105% |
| COc1ccc(OC)c(Nc2nc(NCCC(C)C)nc(N)c2[N+](=O)[O-])c1 | 108% |
| COc1cc(OC)cc(C(=O)Nc2ccc(-c3nc4ccccc4o3)cc2)c1 | 110% |
| COc1cccc2c(=O)c(C(=O)O)c[nH]c12 | 116% |
| Nc1ccc(O)c2c1C(=O)c1ccccc1C2=O | 112% |
| C/C(=C\C(=O)c1ccccc1)Nc1ccc(O)cc1 | 105% |
| CCN(CC)C(=O)Oc1cc(=O)n(C)c2ccccc12 | 112% |
